PubChem BioAssay AID2094 (Broad Institute, 2009)
The campaign covered roughly 300,000 compounds. About 1,200 (0.4%) were called active. Cut-off read from the data, not from the text of the source: active = activity change below about -75% (passing the limit was not always enough); inconclusive = no clear call, values can overlap the other calls. What follows is part of a selection rich in actives, with near analogues and random picks from the rest.

Experiment: modulation of AI-2 quorum-sensing luminescence – JMH597 strain, luminescence/OD600 ratio, primary screen (AID 2094);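 note: luminescence divided by OD600 gain over 9 h not by final OD600 alone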
Conditions: Vibrio harveyi JMH597 AI-2 luminescence/OD600 ratio, 9 h; at 7.5 µM; hits give low values; 0 = neutral-control median; strain lacks LuxN and CqsS sensors

| SMILES | activity change |
| --- | --- |
| Cn1nnnc1SCC(=O)Nc1nc2ccccc2s1 | 32.4% (inactive) |
| CN(Cc1cccnc1)C(=O)c1cc(COc2ccc3ncccc3c2)on1 | 38.5% (inactive) |
| CCCCCCNCCn1cnc2c(N)ncnc21 | 19.1% (inactive) |
| O=C1/C(=C/c2ccc3c(c2)OCO3)Oc2cc(OCC(=O)N3CC(O)C[C@H]3C(=O)O)ccc21 (stereo not given in full) | 29% (inactive) |
| CCNc1nc(NC(C)C)nc(OCCOC(=O)c2ccccc2)n1 | 23.7% (inactive) |
| COC(=O)c1ccc(NC(=O)CSc2nnc(C3CC3)n2C)cc1 | 40.9% (inactive) |
| Cc1csc(=O)n1CC(=O)OCC(=O)N(CC(C)C)c1c(N)n(Cc2ccccc2)c(=O)[nH]c1=O | 6.79% (inactive) |
| CCCc1cc(=O)oc2c(C)c(OC(C)C(=O)NCC(O)c3ccccc3)ccc12 (stereo not given) | 23.7% (inactive) |
| COc1ccc(CCC(=O)c2ccc(OC)cc2)cc1 | -82.8% (active) |
| Cc1ccc(-c2cc(C(=O)N3CCc4ccccc4C3)no2)cc1 | 4.44% (inactive) |
| CC1CCN(C(=O)Cn2nnnc2CN2CCOCC2)CC1 | 8% (inactive) |
| CCCCCc1ccc(-c2ccc(C(=O)O)cc2)nc1 | -76% (active) |
| CC(C)c1ccc(/C=C/C(=O)NNC(=O)c2cccnc2)cc1 | 5.1% (inactive) |
| CCN(CC)c1ccc(NC(=O)c2ccc(=O)[nH]c2)cc1S(=O)(=O)Nc1ccc(OC)cc1 | 18.7% (inactive) |
| Oc1c(Br)cc(/C=N/NC(=S)NCC2CCCO2)cc1Br (stereo not given) | 46.7% (inactive) |
| Cc1cc(C)cc(NC(=O)COC(=O)c2cc(C)oc2C)c1 | -17% (inactive) |
| Cc1ccc(OCc2cc(C(=O)N(C)CCc3ccccc3)no2)cc1C | 36% (inactive) |
| CC(C)(C)c1ccc(Oc2ccc(N)cc2)cc1 | -23.7% (inactive) |
| COc1ccc(NC(=O)CSCc2ccc([N+](=O)[O-])cc2)cc1OC | 3.16% (inactive) |
| COc1cccc(C(=O)NC(=O)Nc2nc(C)cc(C(F)(F)F)n2)c1 | 11% (inactive) |
| COc1ccc(C)cc1N(CC(=O)NC(C)c1ccccc1)S(C)(=O)=O (stereo not given) | 17.3% (inactive) |
| CCc1ccc(C(=O)CSc2nnc(C)c(=O)[nH]2)cc1 | 17.8% (inactive) |
| O=c1c2ccccc2c(-c2ccc(Br)cc2)nn1Cc1ccccc1 | 41.9% (inactive) |
| CC(=O)Nc1ccc(NS(=O)(=O)c2ccc3c(c2)NC(=O)CC(=O)N3)cc1 | 6.21% (inactive) |

| SMILES | activity change |
| --- | --- |
| COCC1CCN(C(=O)c2ccc3oc(Cc4ccccc4)nc3c2)C1 (stereo not given) | 0.814% (inactive) |
| O=C(/C=C/c1ccc2c(c1)OCO2)NCc1cn2cc(Cl)ccc2n1 | 2.46% (inactive) |
| Cc1ccc(C(=O)N2CCN(S(=O)(=O)N3CCOCC3)CC2)cc1 | 14.3% (inactive) |
| Cc1ccc(Oc2cnn(-c3ccccc3)c(=O)c2Br)cc1 | -95.8% (active) |
| O=C(COC(=O)C1CCCCC1)Nc1ccc([N+](=O)[O-])cc1 | -83.6% (active) |
| O=C(COc1cccc2c1CCNC2=O)NC1CCCCC1 | 2.05% (inactive) |
| C/C(=N\NC(=O)c1ccc(C)cc1)C1C(=O)c2ccccc2C1=O | 17% (inactive) |
| CN(Cc1cnccn1)C(=O)c1cc(COc2cccc(C(F)(F)F)c2)on1 | -92.5% (active) |
| COc1ccccc1/C=C/C=N/n1c(-c2ccc(Cl)cc2Cl)n[nH]c1=S | -0.967% (inactive) |
| C/C(CC1CC(C)(C)OC1=O)=N/Nc1nc(-c2ccccc2)cs1 (stereo not given) | 26.9% (inactive) |
| COC(=O)c1ccc(CSc2nncn2C)cc1 | 9.24% (inactive) |
| COC(=O)/C=C\C(=O)Nc1cccc([N+](=O)[O-])c1 | -88.2% (active) |
| CCc1ccc(S(=O)(=O)N/N=C\c2ccc([N+](=O)[O-])o2)cc1 | 28.2% (inactive) |
| Cc1ccsc1C(=O)OCC(=O)c1cc(C)n(CC2CCCO2)c1C (stereo not given) | 22.3% (inactive) |
| COc1ccccc1C(=O)N1C(CC(=O)Nc2ccccc2C)C(=O)NC2CCCCC21 (stereo not given) | 6.5% (inactive) |
| CCOc1ccc(/C=N/NC(N)=S)cc1 | -94.8% (active) |
| COc1ccc(Cc2nc3ccc(C(=O)N4CCC(N(C)C)C4)cc3o2)cc1 (stereo not given) | -2.62% (inactive) |
| O=C(/C=C/Sc1ncn[nH]1)c1ccc(Cl)cc1 | -91.7% (active) |
| O=S(=O)(Nc1cccc(Oc2ccc(Cl)cc2)n1)c1ccc(F)cc1 | -97.1% (active) |
| CCCC1NC(=O)NC(C)=C1C(=O)OCC (stereo not given) | 2.55% (inactive) |
| O=C1COc2ccc(S(=O)(=O)NCCc3ccc(Cl)cc3)cc2N1 | -21.2% (inactive) |
| Cc1c(CC(=O)N2CCN(C(=O)C3COc4ccccc4O3)CC2)c(=O)oc2c(O)c(O)ccc12 (stereo not given) | 10.9% (inactive) |
| Cc1nn(CC(=O)Nc2ccc(F)cc2)c(=O)c2ccccc12 | -95.2% (active) |
| CC(Oc1ccc(-c2ccccc2)c(F)c1)c1ccn(S(=O)(=O)c2cccc3ccccc23)n1 (stereo not given) | 27.1% (inactive) |

| SMILES | activity change |
| --- | --- |
| Cc1cccc(C)c1N1CCN(S(=O)(=O)N2CCOCC2)CC1 | 0.226% (inactive) |
| Cc1cccc(CCNS(=O)(=O)c2ccc3c(c2)NC(=O)CO3)c1 | -59.5% (inactive) |
| COc1ccc(S(=O)(=O)NC(C)C(=O)Nc2cccc([N+](=O)[O-])c2)cc1 (stereo not given) | 16.9% (inactive) |
| O=C1C2CCCN2C(=O)N1CCCCN1CCN(c2cccc(C(F)(F)F)c2)CC1 (stereo not given) | 12.2% (inactive) |
| Cc1cc(S(=O)(=O)N2CCOCC2)ccc1OCC(=O)N1CCOCC1 | 18.8% (inactive) |
| Cc1ccc(C(=O)NNC(=O)c2ccncc2)cc1S(=O)(=O)N1CCCCC1 | 18% (inactive) |
| CC(=O)NC(CC(=O)Nc1cccc(S(=O)(=O)N2CCCC2)c1)c1ccccc1 (stereo not given) | 3.39% (inactive) |
| O=C(/C=C/c1ccc(F)cc1)NCCNC(=O)/C=C/c1ccc(F)cc1 | 20.3% (inactive) |
| CC(C)(C)OC(=O)CNC(=O)c1[nH]cnc1C(=O)N[C@@H](Cc1ccccc1)C(=O)OCc1ccccc1 | 20.9% (inactive) |
| O=C(NC(=O)N1CCSCC1)c1c(Cl)cccc1Cl | 19.3% (inactive) |
| COc1cccc(NC(=O)c2ccc(S(=O)(=O)N(C)C)cc2)c1 | 14.9% (inactive) |
| O=C(/C=C/c1ccc(Cl)c([N+](=O)[O-])c1)c1ccc(O)cc1 | -37.5% (inactive) |
| O=C(NNC(=S)Nc1ccc(F)cc1)[C@H]1C[C@@H]1c1ccccc1 | -11.8% (inactive) |
| CN(C)c1ccc(/C=C/C(=O)c2ccc(O)cc2)cc1[N+](=O)[O-] | -93% (active) |
| Cc1c(NC(=O)C(C)OC(=O)c2c3c(nc4ccccc24)CCC(C)C3)c(=O)n(-c2ccccc2)n1C (stereo not given) | 5.39% (inactive) |
| CCCCCc1ccc(-c2ccc(OCC)cc2)nc1 | -0.256% (inactive) |
| CC(=O)c1ccc2c(c1)OCCOCCOc1ccc(C(C)=O)cc1OCCOCCO2 | 17.9% (inactive) |
| O=C(CC1SCCNC1=O)Nc1ccc(Cl)c(Cl)c1 (stereo not given) | -87.7% (active) |
| Cc1nn(CC(=O)Nc2ccc3c(c2)nc(CN2CCCCC2)n3C)c(=O)c2ccccc12 | 18.4% (inactive) |
| CCOC(=O)c1cc(C(C)C)sc1NC(=O)COC(=O)c1nccnc1N | 29.5% (inactive) |
| CC(C)(C)c1ccc(CN2C(=O)c3ccccc3S2(=O)=O)cc1 | 21.7% (inactive) |
| CC(C)C(C)NC(=O)COc1ncnc2ccccc12 (stereo not given) | 19.9% (inactive) |
| CCCOCC(O)CC(CC)C(=O)NNC(=S)Nc1ccccc1 (stereo not given) | 0.623% (inactive) |
| Cc1ccc(Cc2nc(-c3cccc(C)c3)no2)cc1 | -81.8% (active) |

| SMILES | activity change |
| --- | --- |
| Cc1cc(C)nc(N/N=C/c2ccc([N+](=O)[O-])o2)n1 | -83.7% (active) |
| Oc1ccc2ccc3cccc[n+]3c2c1 | 42.1% (inactive) |
| COC(=O)CSc1snnc1-c1ccc(Cl)c(Cl)c1 | 9.65% (inactive) |
| O=C(CC1SC(=Nc2ccccc2)N(Cc2ccccn2)C1=O)Nc1cccc(Cl)c1 (stereo not given) | 3.68% (inactive) |
| O=C(Cc1ccc([N+](=O)[O-])cc1)Nc1ccc(C(=O)N2CCOCC2)cc1 | 31% (inactive) |
| Cc1ccccc1C(=O)NC(=S)Nc1ccc(N2CCN(C(=O)c3ccccc3)CC2)cc1 | 13.3% (inactive) |
| COc1ccc(C(=O)NNC(=S)NC(=O)c2ccccc2[N+](=O)[O-])cc1 | 34.4% (inactive) |
| Cc1ccc(-c2nc3c(cnn3-c3ccccc3)c(=O)o2)cc1 | 9.58% (inactive) |
| COc1cccc(NC(=O)NCc2ccc(F)cc2)c1 | -88.7% (active) |
| Cc1ccc(NS(=O)(=O)c2cc3c(cc2C)NC(=O)CO3)cc1 | 20.3% (inactive) |
| CC(=O)c1ccc(S(=O)(=O)N(C)CCCC(=O)N(C)Cc2ccccc2F)cc1 | 21.5% (inactive) |
| Cc1nnc(NC(=O)/C=C/c2ccco2)s1 | 12.9% (inactive) |
| O=C(Nc1ccc(O)cc1)c1ccc(NC(=O)c2ccco2)cc1 | 7.66% (inactive) |
| O=C(NC1CCN(C(=S)Nc2ccc(Cl)cc2)CC1)C1CCCCC1 | 16.7% (inactive) |
| COc1cccc(CNC(=O)CCCC(=O)Nc2cccc([N+](=O)[O-])c2)c1 | 33.3% (inactive) |
| Cc1cc(C)c2nc(-c3cccnc3)cc(C(=O)Nc3ccc(S(=O)(=O)Nc4onc(C)c4C)cc3)c2c1 | 39.3% (inactive) |
| COC(=O)C1CCN(C(=O)c2ccc3oc(Cc4ccc(Cl)cc4)nc3c2)CC1 | -86% (active) |
| Cc1cc(C)n(CCNCc2c(C(=O)N3C[C@@H](C)O[C@@H](C)C3)nc3ccc(Cl)cn23)n1 | 11% (inactive) |
| CC12CCC(=O)N1C(C(=O)NCCN1C(=O)S/C(=C\c3ccccc3F)C1=O)CS2 (stereo not given) | 17% (inactive) |
| N/C(=N\OC(=O)CCc1ccccc1)c1ccc(Cl)cc1 | 7.92% (inactive) |
| Cc1ccc(OCc2cc(C(=O)N(C)CCn3ccnc3C)no2)cc1C | 14.9% (inactive) |
| O=C(/C=C/c1ccc([N+](=O)[O-])o1)NNC(=O)c1ccc(F)cc1 | -90.7% (active) |
| Cc1cccc(OCCC(=O)Nc2ccccc2C(N)=O)c1 | 11.3% (inactive) |
